89 molecules from PubChem BioAssay AID463173 (ICCB-Longwood Screening Facility, Harvard Medical School, 2010) can be followed below.

The whole screen tested about 52,000 compounds, of which about 4,300 (8.3%) were called active. Only a selection was taken, and actives are over-represented in it overall. Values without a mark were called inactive. Rule as the data show it: active = survival mostly below about 52% (no sharp cut-off); inactive = mostly above about 56%.

The assay concerns DeltatarO mutant. The assay can be described thus: S. aureus survival, RN4220 and DeltatarO strains – OD600, teichoic acid synthesis inhibitors, primary screen (AID 463173). As to conditions: S. aureus RN4220 wild type/DeltatarO growth, OD600, 18 h, hits give low values, screened at 18.75 µg/mL (by protocol).
Turning to `CN1CCN(C(CNC(=O)C(=O)Nc2cccc(Cl)c2)c2ccc3c(c2)OCO3)CC1` (centres undefined), the survival was 86%.
As for `O=c1[nH]ncc(NCCc2ccccc2)c1Cl`, the figure is 101%; as for `O=C(CCSCc1ccccc1Cl)N1CCN(c2ccc(F)cc2)CC1`, 66%; as for `CCOC(=O)c1c(C)[nH]c(C)c1S(=O)(=O)N(C)CC(=O)Nc1cccc(Cl)c1C`, 73%.
With `Cc1cccc(C)c1NC(=O)c1cc2sccc2n1Cc1ccc(F)cc1` the figure was 96%.
For the molecule `Cc1[nH]c2ccc(-c3nnc(SCC(=O)N4c5ccccc5CCc5ccccc54)o3)cc2c1C`, the survival is 89%.
As for `O=C(N/N=C/c1ccco1)C1c2ccccc2Oc2ccccc21`, the figure is 96%.
As to `COc1ccc(-c2cn3c(n2)sc2cc(C(=O)NCCCN4CCN(C)CC4)ccc23)cc1`, the survival is 95%.
On to `CCOc1ccccc1NC(=O)COc1cccc2c(=O)n(CCOC)ccc12`, for which the survival is 70%.
With `Cc1cccc(Cc2c(C)nc3c(-c4ccccc4)c(C)[nH]n3c2=O)c1` the figure was 16% (active); with `O=C(NCc1ccccc1)c1ccc2c(c1)CCN2S(=O)(=O)c1ccc(Cl)cc1`, 73%.
For `COc1cc(NC(=O)CN2C(=O)c3ccccc3Sc3ccc(C(=O)N4CCCC4)cc32)cc(OC)c1`, the survival was 72%.
As for `O=c1[nH]c(-c2ccc(S(=O)(=O)N3CCCC3)cc2)nc2sc3c(c12)CCCC3`, the figure is 120%; as for `Cc1cc(NC(=O)CCS(=O)(=O)c2cc(Br)cc3c2N(C(=O)C2CC2)CC3)ccc1Br`, 83%.
With `O=C(c1ccccc1)N1CCCC(c2nc3c(nnn3Cc3ccc(F)cc3F)c(=O)[nH]2)C1` (centres undefined), the survival is 101%.
As for `CCOC(=O)c1c(NC(=O)CSc2cn(CCNC(=O)c3ccc(OCC)cc3)c3ccccc23)sc2c1CCCC2`, the figure is 93%; as for `Cc1cc2n(n1)CCCN2C(=O)Nc1cccc(C)c1C`, 73%.
As for `COc1ccc(-c2cccc(NS(=O)(=O)c3cc(C)ccc3OC)c2)nn1`, the figure is 122%; as for `O=C(CSc1nnc2scc(-c3ccccc3)n12)Nc1ccc(Cl)cc1`, 56%; as for `CC(C)CS(=O)(=O)c1oc(-c2ccc(F)cc2)nc1S(=O)(=O)c1ccccc1`, -4% (active).
For `O=C1CCSC2(C(=O)N(Cc3ccc(F)cc3)c3ccccc32)N1c1ccc(F)c(F)c1` (centres undefined), the survival is 83%.
As for `COc1ccc(Cl)cc1NC(=O)CCn1c(=O)oc2ccccc21`, the figure is 40% (active).
On to `CCOC(=O)c1cnc2ccc(OCC)cc2c1N1CCN(c2cccc(Cl)c2)CC1`, for which the survival is 3% (active).
As for `COc1ccc(NC(=O)CN(C)S(=O)(=O)c2ccc3nc(C)sc3c2)cc1Cl`, the figure is 82%; as for `CCC(Oc1ccccc1F)C(=O)Nc1cc(-c2ccccc2)no1` (centres undefined), 35% (active); as for `COc1cccc(CNC(=O)CCc2nnc3n(C)c(=O)c4sccc4n23)c1`, 63%.
For the molecule `c1ccc(-c2noc(-c3cccnc3NCc3ccco3)n2)cc1`, the survival is 60% (active).
As for `COc1ccc(C2=Nn3c([n+](C)c4ccccc43)SC2)cc1`, the figure is 0% (active); as for `CC(=O)N1c2ccccc2N(C)C(=O)C1(C)C`, 88%.
`CCOc1cc(C(=O)N2CCC(c3ccncc3)CC2)cc(OCC)c1OCC`: the survival is 17% (active).
As for `CCOC(=O)CCCN1C(=O)CCn2nc(-c3cn(C)c4ccccc34)cc21`, the figure is 69%; as for `COC(=O)c1ccccc1NC(=O)NCCc1c(C)nn(C)c1C`, 86%; as for `Cc1cc(CN2CCN(c3ccc(F)cc3)CC2)cs1`, 69%.
As for `CCC(=O)N(Cc1nc2ccccc2c(=O)[nH]1)Cc1ccccc1OC`, the figure is 90%; as for `COc1ccccc1NC(=O)CN1C(=O)C(C)(C)c2ccccc21`, 85%; as for `CCN(C(=O)CSc1ncc(S(=O)(=O)c2ccc(C)c(Cl)c2)c(=O)[nH]1)c1cccc(C)c1`, 99%.
As for `Cc1ccccc1C(=O)NCc1nc(-c2ccc(Cl)cc2)no1`, the figure is 47% (active); as for `Cn1nnc2c(NCc3ccccc3)ncnc21`, 32% (active); as for `Cc1cccc(N2CCN(C(=O)CCc3c(C)nc4ncnn4c3C)CC2)c1C`, 79%.
With `CCOc1ccc(NC(=O)c2oc3ccccc3c2NC(=O)c2cc(C)cc(C)c2)cc1`, the survival was 82%.
With `COc1ccccc1NC(=O)c1ccc(COc2ccc(C)c(C)c2)o1` the figure was 1% (active); with `COc1cc(-c2nnc(SCC(=O)N3CCCc4ccccc43)o2)cc(OC)c1OC`, 66%.
Consider `O=C(CCn1cnnn1)Nc1cc(C(F)(F)F)cc(C(F)(F)F)c1`, for which the survival is 69% (active).
In the case of `CN(C)C(=O)c1ccc(S(=O)(=O)NCc2ccccc2Cl)s1`, the survival is 94%.
With `CCOC(=O)CSc1nc2c(sc3ccccc32)c(=O)n1CCc1ccccc1` the figure was 60%.
With `Cc1ccc(C)c(N2CCN(C(=O)c3cc4c(=O)n(Cc5cccnc5)ccc4nc3C)CC2)c1` the figure was 46% (active); with `COC(=O)c1ccc(C(=O)OC)c(NC(C)=O)c1`, 73%; with `O=C1N(Cc2ccccc2)c2ccc(Cl)cc2C1(O)c1c[nH]c2ccccc12` (centres undefined), 66%.
On to `Cc1cccc(NC(=O)CSc2nc3c(oc4ccccc43)c(=O)n2C(C)C)c1`, for which the survival is 63%.
`CCOC(=O)C1CCN(c2nc3c(S(=O)(=O)c4ccccc4)nnn3c3ccc(Cl)cc23)CC1`: the survival was 112%.
As for `CCOc1ccc2c(c1)c(=O)c(C(=O)c1ccccc1)cn2Cc1ccccc1F`, the figure is 83%; as for `Cc1ccc(NC(=O)Cn2c(=O)n(-c3ccc(CC(=O)NCC4CCCO4)cc3)c(=O)c3ccccc32)cc1` (centres undefined), 95%; as for `CC(=O)c1cccc(NC(=O)c2cc3sc(Cl)cc3n2C)c1`, 122%.
`Cn1c(CNc2nc(-c3ccccc3)cs2)nnc1SCC(=O)OC1CCCCC1`: the survival was 73%.
With `O=C(NC1CCCCCC1)C1CCN(C(=O)N2CCOc3ccccc32)CC1` the figure was 76%.
With `Cc1cccc(Cn2cc(S(=O)(=O)c3ccccc3)c(=O)c3cc(F)c(N4CCOCC4)cc32)c1`, the survival was 72%.
As for `CCOc1ccc(C(=O)c2cn(CC(=O)Nc3ccc(OC)cc3)c3cc4c(cc3c2=O)OCCO4)cc1`, the figure is 82%.
Regarding `Cc1ccc(OCC(=O)Nc2cc(-c3nc4ccccc4[nH]3)ccc2C)c(C)c1`, the survival is 78%.
Regarding `CC1=C(C(=O)NCc2ccccc2Cl)C2(CCCCCC2)OC1=O`, the survival is 49%.
With `Cc1cc(C(=O)Nc2c(C)nn(Cc3ccc(F)cc3)c2C)no1` the figure was 156%.
`O=C(Nc1ccccc1F)NC1CCN(Cc2nnnn2Cc2ccc(F)cc2)CC1`: the survival is 96%.
As for `O=C1c2ccccc2-c2onc3c(Br)cc(NC4CCCCC4)c1c23`, the figure is 101%; as for `CC(C)CCn1c(=O)c2cccnc2n(CC(=O)Nc2ccccc2)c1=O`, 72%; as for `O=C(CS(=O)(=O)c1cccc2nsnc12)Nc1ccc(F)cc1F`, 102%.
On to `Cn1cnc(S(=O)(=O)N2CCC(C(=O)Nc3ccc(C#N)cc3)CC2)c1`, for which the survival is 107%.
With `COc1ccc2c(c1)-c1nc(NC(=O)c3cc(OC)c(OC)c(OC)c3)sc1CC2` the figure was 57%; with `COc1ccc(-c2nc(CS(=O)(=O)CC(=O)NCc3ccccc3Br)c(C)o2)cc1`, 41% (active).
As for `COc1ccc(CC(=O)NC2CC(=O)N(c3cccc(F)c3)C2)cc1` (centres undefined), the figure is 94%; as for `CCCOC(=O)c1ccc(Nc2c(C(=O)OCC)cnc3c(C)cc(Cl)cc23)cc1`, 11% (active); as for `COc1ccc(C(=O)/C=C/c2cn(CC(O)CN(CC(C)C)CC(C)C)c3ccccc23)cc1OC` (centres undefined), 91%.
With `Cc1nnc(N2CCC(C(=O)N3CCCCC3)CC2)c2nn(-c3ccc(Cl)cc3)c(C)c12` the figure was 95%; with `CCOC(=O)Nc1cccc(C(=O)O)c1`, 71%; with `COc1ccc(-c2csc3nc(-c4ccc(F)cc4)oc(=O)c23)cc1`, 61%.
Consider `CCn1cc(C(=O)NCCc2ccccc2)c(=O)c2cc(S(=O)(=O)N3CCc4ccccc4C3)ccc21`, for which the survival was 67%.
Consider `COc1cc(C(=O)n2nc(-c3ccco3)nc2NCc2ccc(Cl)cc2)cc(OC)c1OC`, for which the survival is 82%.
As for `Cc1ccc(S(=O)(=O)c2nc(-c3ccccc3F)oc2N2CCCCC2)cc1`, the figure is 32% (active); as for `CC(C)CCNC(=O)c1cn(C)c2ccc(S(=O)(=O)N3CCCC3)cc2c1=O`, 138%; as for `COc1ccc(OC)c(NC(=O)c2ccccc2)c1`, 105%.
With `Cc1ccc2nc(NCc3ccccc3Cl)c3nnnn3c2c1` the figure was 91%.
As for `CCNC(=O)c1cnc2sc(N3CCCCCC3)nn2c1=O`, the figure is 81%; as for `CSc1nn(Cc2ccc(F)cc2)c(N(C(C)=O)C(C)=O)c1S(=O)(=O)c1ccccc1`, 74%; as for `COCCOC(=O)c1c(-c2ccccc2)c(-c2ccccc2)nn(C)c1=O`, 65%.
On to `O=C(Nc1ccccc1)N1CCN(C(=O)c2nsc3ccccc23)CC1`, for which the survival was 88%.
As for `CC1=CC(C)(C)N(CC(=O)c2ccccc2)c2ccc(C)cc21`, the figure is 97%; as for `Cc1cccc(C)c1NC(=O)Cn1nnc(S(=O)(=O)c2ccccc2)c1N`, 91%.
With `O=C(NCCc1nc2ccccc2n1Cc1ccc(F)cc1)c1ccco1` the figure was 47%.
Consider `COc1ccc(N2CCN(S(=O)(=O)CCNC(=O)c3ccc(OC(C)C)cc3)CC2)cc1`, for which the survival is 78%.
As for `CSc1ccc(CNC(=O)CCn2ccc3cc(S(=O)(=O)N4CCC(C)CC4)ccc32)cc1`, the figure is 88%; as for `COc1ccc(Nc2ncnc3c2cnn3-c2ccc(C)cc2)cc1Cl`, 128%.
